In ChEMBL document CHEMBL4513146, “CO-ADD screening of Karazin Kharkiv National University (Ukraine) compounds” one finds Inhibition data, which are given here for 39 compounds.

Measured potencies and affinities stand elsewhere.

One experiment concerns Candida albicans. As to conditions: Concentration 32 ug.mL-1; ASSAY_TEST Inhibition of Fungal Growth; detection method Absorption (OD530).
As a reminder, the Inhibition is the change of the read-out against control, counted positive when it falls. As to `O=C(Cn1nc2c(N3CCOCC3)nccn2c1=O)NCc1cccs1`, the Inhibition stood at 2.44%.
Same read-out and setting: under `COc1cc(NC(=O)CSc2nnc3c(=O)n(-c4cccc(OC)c4)ccn23)cc(OC)c1` stands 3.75%; under `CCc1ccccc1Sc1nccn2c(=O)n(CC(=O)NCc3cccs3)nc12`, 4.04%; under `Cc1nnc2ccc(S(=O)(=O)N(Cc3cc(F)cc(F)c3)c3ccc(F)cc3)cn12`, 0.47%.
Still for that read-out and setting: under `Cc1cccc(CN(c2cc(C)cc(C)c2)S(=O)(=O)c2cccn3c(C)nnc23)c1` stands 1.12%; under `Cc1ccc(-c2cc3c4nnc(CCC(=O)N5CCN(c6ccccn6)CC5)n4ccn3n2)cc1C`, 0.49%; under `O=C(Cn1nc2c(Sc3ccccc3)nccn2c1=O)Nc1cc(F)ccc1F`, 0.26%.
The same measure, in the same setting: for `CC(=O)c1ccc(NC(=O)Cn2nc3c(Sc4ccc(C)cc4C)nccn3c2=O)cc1` the value was 1.94%; for `CC(C)CCn1c(=O)c2ccc(C(=O)NC3CCCCC3)cc2n2c(=S)[nH]nc12`, 2.77%; for `COc1ccc(NC(=O)CSc2nc3ccccc3n3c(C(C)C)nnc23)c(OC)c1`, 2.71%.
Take `Cc1cccc(Sc2nccn3c(=O)n(CC(=O)Nc4ccc(Br)cc4C)nc23)c1`: the Inhibition stood at 6.35%.
On the same count and under the same terms, under `CC(C)(C)Sc1ccc2nn(CC(=O)NCc3ccc(Cl)cc3)c(=O)n2n1` stands 0.88%.
On the same count and under the same terms, under `CC(C)c1nnc2c(SCC(=O)Nc3ccc4c(c3)OCO4)nc3ccccc3n12` stands -0.7%.
Consider `COc1ccccc1Cn1c(=O)c2sccc2n2c(=O)n(Cc3ccccc3)nc12`, for which the Inhibition is recorded as -0.06%.
As for `O=C(CSc1nc2ccccc2n2cnnc12)Nc1cccc(Br)c1`, the Inhibition is on record as -0.56%.
Still for that read-out and setting: for `O=c1n(Cc2cccc(C(F)(F)F)c2)nc2c(S(=O)(=O)N3CCCCC3)cccn12` the value was 1.28%; for `CC(C)CCNC(=O)Cn1nc2n(Cc3ccco3)c(=O)c3sccc3n2c1=O`, 3.16%.
Turning to `O=C(Cn1nc2c3cc(-c4ccc(F)cc4)nn3ccn2c1=O)N1CCN(c2ccccc2F)CC1`, the Inhibition amounted to 2.96%.
The same measure, in the same setting: for `COc1ccc(NC(=O)Cn2nc3c(Oc4cccc(OC)c4)nccn3c2=O)cc1` the value was 3.75%; for `CCC(Sc1nnc2c(=O)n(-c3cccc(OC)c3)ccn12)C(=O)Nc1cc(C)ccc1C` (stereo not drawn), 1.67%; for `COc1ccccc1NC(=O)Cn1nc2c(SCc3ccccc3)nccn2c1=O`, 5.7%.
Still for that read-out and setting: under `COc1ccc(-n2ccn3c(SCC(=O)N4CCN(c5ccccc5F)CC4)nnc3c2=O)cc1` stands 2.59%; under `Cc1ccccc1Cn1nc2c(=O)n(-c3ccc(Br)cc3)ccn2c1=O`, 0.14%.
Same read-out and setting: for `Cc1ccc(Cn2c(=O)c3ccccc3n3c(=O)n(CC(=O)Nc4ccc5c(c4)OCCO5)nc23)cc1` the value was 0.1%; for `COc1ccccc1NC(=O)Cn1c(=O)c2nnc(C(C)C)n2c2ccccc21`, -0.06%.
Regarding `Cc1ccc(NC(=O)CSc2nc3ccccc3n3c(C)nnc23)cc1C`, the Inhibition came to 44.31%.
On the same count and under the same terms, under `CCc1nnc2c(S(=O)(=O)N(Cc3cccc(C)c3)c3cccc(Cl)c3)cccn12` stands 3.58%; under `CC(C)c1ccc(NC(=O)Cn2nc3c(Sc4ccccc4)nccn3c2=O)cc1`, 23.16%.
On the same count and under the same terms, under `O=C(Cn1nc2c(SC3CCCCC3)nccn2c1=O)Nc1ccc(F)c(Cl)c1` stands 5.93%; under `COc1ccc(OC)c(NC(=O)Cn2nc3c4cc(-c5ccc(Cl)cc5)nn4ccn3c2=O)c1`, -0.3%; under `O=C(Cn1nc2c(Oc3ccccc3)nccn2c1=O)Nc1ccc(Br)cc1F`, 5.04%.
On the same count and under the same terms, for `Cc1c(Cl)cccc1-n1ccn2c(=O)n(Cc3cccc(Cl)c3)nc2c1=O` the value was 2.56%.
With `COc1ccccc1-n1ccn2c(SCC(=O)Nc3ccc(C)cc3C)nnc2c1=O`, the Inhibition was 2.45%.
Take `COc1ccc(OC)c(NC(=O)Cn2nc3c(SCc4ccc(Cl)cc4)nccn3c2=O)c1`: the Inhibition is 23.62%.
On the same count and under the same terms, for `Cc1ccc(F)cc1NC(=O)CSc1nc2ccccc2n2c(C(C)C)nnc12` the value was 0.82%; for `CCc1ccccc1Sc1nccn2c(=O)n(CC(=O)N3CCN(c4ccccc4)CC3)nc12`, 3.92%; for `Cc1ccc(Oc2nccn3c(=O)n(CC(=O)Nc4ccc(Cl)cc4F)nc23)cc1`, 4.29%.
The same measure, in the same setting: under `O=C(Cn1nc2c(N3CCOCC3)nccn2c1=O)Nc1ccc(Br)cc1F` stands 1.73%; under `O=C(CSc1nc2ccccc2n2cnnc12)Nc1cc(C(F)(F)F)ccc1Cl`, 15.89%.

A further experiment deals with Cryptococcus neoformans. As to conditions: Concentration 32 ug.mL-1; ASSAY_TEST Inhibition of Fungal Growth; detection method Resazurin; Absorption (OD600-OD570); plate type 384well; NBS; CORNING #3640. A general note: The colour change of resazurin is a common sign of viable cells or microbes.
Take `O=C(Cn1nc2c(N3CCOCC3)nccn2c1=O)NCc1cccs1`: the Inhibition was -8.25%.
Same read-out and setting: under `COc1cc(NC(=O)CSc2nnc3c(=O)n(-c4cccc(OC)c4)ccn23)cc(OC)c1` stands -8.68%; under `CCc1ccccc1Sc1nccn2c(=O)n(CC(=O)NCc3cccs3)nc12`, -9.94%.
On the same count and under the same terms, for `Cc1nnc2ccc(S(=O)(=O)N(Cc3cc(F)cc(F)c3)c3ccc(F)cc3)cn12` the value was -6.16%; for `Cc1cccc(CN(c2cc(C)cc(C)c2)S(=O)(=O)c2cccn3c(C)nnc23)c1`, -10.57%; for `Cc1ccc(-c2cc3c4nnc(CCC(=O)N5CCN(c6ccccn6)CC5)n4ccn3n2)cc1C`, -12.2%.
Same read-out and setting: under `O=C(Cn1nc2c(Sc3ccccc3)nccn2c1=O)Nc1cc(F)ccc1F` stands -12.37%.
Take `CC(=O)c1ccc(NC(=O)Cn2nc3c(Sc4ccc(C)cc4C)nccn3c2=O)cc1`: the Inhibition is -20.51%.
Same read-out and setting: under `CC(C)CCn1c(=O)c2ccc(C(=O)NC3CCCCC3)cc2n2c(=S)[nH]nc12` stands -13.59%; under `COc1ccc(NC(=O)CSc2nc3ccccc3n3c(C(C)C)nnc23)c(OC)c1`, -21.27%; under `Cc1cccc(Sc2nccn3c(=O)n(CC(=O)Nc4ccc(Br)cc4C)nc23)c1`, -17.23%.
Same read-out and setting: for `CC(C)(C)Sc1ccc2nn(CC(=O)NCc3ccc(Cl)cc3)c(=O)n2n1` the value was -9.66%; for `CC(C)c1nnc2c(SCC(=O)Nc3ccc4c(c3)OCO4)nc3ccccc3n12`, -20.34%.
The same measure, in the same setting: for `COc1ccccc1Cn1c(=O)c2sccc2n2c(=O)n(Cc3ccccc3)nc12` the value was -28.67%.
With `O=C(CSc1nc2ccccc2n2cnnc12)Nc1cccc(Br)c1`, the Inhibition was -6.2%.
Still for that read-out and setting: under `O=c1n(Cc2cccc(C(F)(F)F)c2)nc2c(S(=O)(=O)N3CCCCC3)cccn12` stands -8.66%; under `CC(C)CCNC(=O)Cn1nc2n(Cc3ccco3)c(=O)c3sccc3n2c1=O`, -8.69%; under `O=C(Cn1nc2c3cc(-c4ccc(F)cc4)nn3ccn2c1=O)N1CCN(c2ccccc2F)CC1`, -19.92%.
Still for that read-out and setting: under `COc1ccc(NC(=O)Cn2nc3c(Oc4cccc(OC)c4)nccn3c2=O)cc1` stands -7.1%.
Same read-out and setting: for `CCC(Sc1nnc2c(=O)n(-c3cccc(OC)c3)ccn12)C(=O)Nc1cc(C)ccc1C` (stereo not drawn) the value was -10.57%.
Regarding `COc1ccccc1NC(=O)Cn1nc2c(SCc3ccccc3)nccn2c1=O`, the Inhibition is listed as -17.11%.
The same measure, in the same setting: for `COc1ccc(-n2ccn3c(SCC(=O)N4CCN(c5ccccc5F)CC4)nnc3c2=O)cc1` the value was -14.55%; for `Cc1ccccc1Cn1nc2c(=O)n(-c3ccc(Br)cc3)ccn2c1=O`, -2.03%.
Still for that read-out and setting: under `Cc1ccc(Cn2c(=O)c3ccccc3n3c(=O)n(CC(=O)Nc4ccc5c(c4)OCCO5)nc23)cc1` stands -21.97%.
Still for that read-out and setting: under `COc1ccccc1NC(=O)Cn1c(=O)c2nnc(C(C)C)n2c2ccccc21` stands -9.5%; under `Cc1ccc(NC(=O)CSc2nc3ccccc3n3c(C)nnc23)cc1C`, -14.42%.
`CCc1nnc2c(S(=O)(=O)N(Cc3cccc(C)c3)c3cccc(Cl)c3)cccn12`: the Inhibition was -6.66%.
The same measure, in the same setting: for `CC(C)c1ccc(NC(=O)Cn2nc3c(Sc4ccccc4)nccn3c2=O)cc1` the value was -7.48%.
On the same count and under the same terms, for `O=C(Cn1nc2c(SC3CCCCC3)nccn2c1=O)Nc1ccc(F)c(Cl)c1` the value was -24.22%.
The same measure, in the same setting: under `COc1ccc(OC)c(NC(=O)Cn2nc3c4cc(-c5ccc(Cl)cc5)nn4ccn3c2=O)c1` stands -21.9%.
As for `O=C(Cn1nc2c(Oc3ccccc3)nccn2c1=O)Nc1ccc(Br)cc1F`, the Inhibition is given as -11.28%.
`Cc1c(Cl)cccc1-n1ccn2c(=O)n(Cc3cccc(Cl)c3)nc2c1=O`: the Inhibition was -15.28%.
The same measure, in the same setting: under `COc1ccccc1-n1ccn2c(SCC(=O)Nc3ccc(C)cc3C)nnc2c1=O` stands -10.8%; under `COc1ccc(OC)c(NC(=O)Cn2nc3c(SCc4ccc(Cl)cc4)nccn3c2=O)c1`, -18.91%; under `Cc1ccc(F)cc1NC(=O)CSc1nc2ccccc2n2c(C(C)C)nnc12`, -18.14%.
Still for that read-out and setting: for `CCc1ccccc1Sc1nccn2c(=O)n(CC(=O)N3CCN(c4ccccc4)CC3)nc12` the value was -19.52%.
For the compound `Cc1ccc(Oc2nccn3c(=O)n(CC(=O)Nc4ccc(Cl)cc4F)nc23)cc1`, the Inhibition is on record as -15%.
Same read-out and setting: for `O=C(Cn1nc2c(N3CCOCC3)nccn2c1=O)Nc1ccc(Br)cc1F` the value was -5.04%; for `O=C(CSc1nc2ccccc2n2cnnc12)Nc1cc(C(F)(F)F)ccc1Cl`, -19.78%.
